# About 2,100 (0.57%) of roughly 370,000 compounds were called active. Shown is part of a subset that was picked to be rich in actives. Values without a mark were called inactive.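 How the source made its calls: active means inhibition above mean plus 3 SD of compounds lying within the high and low control bounds (cut at about 19% in these data); inactive means the rest.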
# Molecular target: Group 3 secretory phospholipase A2 (Homo sapiens) (UniProt Q9NZ20)
# Assay: human group III sPLA2 inhibitors, primary screen, biochemical, QFRET, BODIPY PC-A2 liposome substrate (AID 743126);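 further: 0% = median of test compound wells and 100% = no enzyme DMSO wells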
# Settings: QFRET BODIPY PC-A2 liposome hydrolysis, fluorescence; at 12.2 µM; hits give high values
# Sequence of Group 3 secretory phospholipase A2 (Homo sapiens) (Q9NZ20 whole entry, looked up): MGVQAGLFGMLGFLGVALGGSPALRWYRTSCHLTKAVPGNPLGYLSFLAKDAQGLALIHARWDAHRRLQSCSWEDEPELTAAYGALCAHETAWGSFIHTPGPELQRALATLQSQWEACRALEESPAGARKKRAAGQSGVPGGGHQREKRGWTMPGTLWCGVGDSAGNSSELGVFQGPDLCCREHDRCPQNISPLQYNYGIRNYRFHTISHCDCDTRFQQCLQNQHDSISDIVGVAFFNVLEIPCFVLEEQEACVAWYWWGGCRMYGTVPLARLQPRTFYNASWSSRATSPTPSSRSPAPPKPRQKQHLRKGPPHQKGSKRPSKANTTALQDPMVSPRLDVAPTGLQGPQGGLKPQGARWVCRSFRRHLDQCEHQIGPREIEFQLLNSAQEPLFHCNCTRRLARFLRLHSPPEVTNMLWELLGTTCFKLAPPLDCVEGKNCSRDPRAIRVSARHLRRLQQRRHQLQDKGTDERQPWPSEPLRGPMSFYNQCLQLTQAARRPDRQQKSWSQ
row,SMILES,inhibition
1,C=C1C(C(C)C)N(C)C2=NC(c3ccccc3)CC(=O)N12 (configuration not stated),0%
2,CN(CC(=O)Nc1ccccc1[N+](=O)[O-])Cc1ccc(Br)cc1,-9.41%
3,CCCc1cc(-c2n[nH]c(=S)n2Cc2ccccc2)cs1,2.87%
4,O=C(NNc1ccccn1)c1ccc(Cl)nc1,21.1% (active)
5,O=C(c1ccc2c(c1)C(=O)N(Cc1ccncc1)C2=O)N1CCN(S(=O)(=O)c2ccc(OC(F)(F)F)cc2)CC1,0.57%
6,O=C(Nc1ccc(CSc2ccccc2)cc1)c1ccc(CN2CCOCC2)cc1,-16.7%
7,CCOC(=O)C(=O)N(Cc1ccccc1)c1ccccc1C(=O)Nc1cc(OC)ccc1OC,-2.65%
8,COc1ccc(/C=C2\CC3(OC(C)=O)CCCN2C3)cc1 (configuration not stated),2.59%
9,CC1Oc2ccccc2N(Cc2cccnc2)C1=O (configuration not stated),7.65%
10,CC(C(=O)Nc1ccc(F)c(F)c1F)N1CCCCCC1 (configuration not stated),7.49%
11,COC(=O)C[C@@H]1CC[C@@H]2[C@@H](COc3ccc(NC(=O)Nc4ccc(F)c(F)c4)cc3C(=O)N2C)O1,-13.5%
12,COc1ccccc1CC(=O)Nc1ccc(S(=O)(=O)N2CCCC2)cc1,-5.06%
13,Cc1ccc(C)c(S(=O)(=O)Nc2cc(C)on2)c1,6.47%
14,O=S(=O)(NC(=S)Nc1ccccc1)c1ccc(F)cc1,-1.06%
15,CC(NC(=O)Cn1cc(C(F)(F)F)cc(Cl)c1=O)c1ccccc1 (configuration not stated),0.8%
16,CC(=O)O[C@H]1c2ccccc2-c2ccccc2[C@@H]1OC(C)=O,1.14%
17,COC(=O)C(C)n1cnc2c(nnn2-c2ccc(F)cc2)c1=O (configuration not stated),21.6% (active)
18,CCC(C)[C@@H](C(=O)OC)N(CCc1cn(Cc2ccccc2)nn1)S(=O)(=O)c1ccccc1Br (some centres not stated),-21.7%
19,C=CCN1[C@H](CC(C)C)COc2cccc(N3CCCC3)c2S1(=O)=O,10%
20,Cc1ccccc1CS(=O)(=O)Cc1ccc(C(=O)Nc2ccc(Cl)cc2)o1,-4.56%
21,CC(=O)/C(=N\Nc1ccc(Cl)cc1Cl)Sc1cccc2cccnc12,20.9% (active)
22,CC(=O)NC(c1cccs1)c1cc(Br)c2cccnc2c1O (configuration not stated),22% (active)

row,SMILES,inhibition
1,Cc1cc(-c2n[nH]c(=S)n2-c2ccc(C)c(C)c2)no1,20.5% (active)
2,CNC(=S)N/N=C/c1ccc(OCc2ccccc2)c(Br)c1,0.16%
3,COc1cc(NS(=O)(=O)c2ccc3ccccc3c2)c2ncccc2c1,23.8% (active)
4,CC(NCc1ccco1)C(=O)N1CCCCC1 (configuration not stated),3.8%
5,CSc1ccccc1NC(=O)CN(C)CC(=O)Nc1ccc(Cl)cc1[N+](=O)[O-],-3.92%
6,FC(F)(F)c1cccc(NC(=S)OC2CCC23CCC(c2ccccc2)CC3)c1 (configuration not stated),-7.1%
7,COc1ccc(N2CCN(CCNS(=O)(=O)c3ccc(Cl)s3)CC2)cc1,0.02%
8,O=[N+]([O-])c1cc(Cl)cc(/C=N/NC(=S)Nc2cc(S(=O)(=O)N3CCOCC3)ccc2Cl)c1O,16.3%
9,COc1ccc(C(=O)NNC(=S)NC(=O)c2ccccc2)cc1,31.9% (active)
10,COc1ccc(N2CCN(CCNS(=O)(=O)c3ccc([N+](=O)[O-])cc3)CC2)cc1,-4.09%
11,Nc1ccc(Nc2ccccc2)cc1,19.5% (active)
12,COc1ccc(-n2c(SCC(=O)Nc3ccccc3-c3ccccc3)nnc2-c2cccnc2)cc1,-5.21%
13,COc1ccccc1C(=O)CSc1nnc(-c2ccccn2)n1-c1ccccc1,-16.8%
14,Cc1ccc(S(=O)(=O)NCc2nc3ccccc3c(=O)n2N)cc1,2.93%
15,CCSc1nnc(SCC(=O)NNC(=O)c2ccccc2F)s1,4.1%
16,CCC(c1nnc(SCC(=O)NNC(=O)c2ccccc2)n1Cc1ccccc1)N(C)C (configuration not stated),-0.56%
17,Cc1cc(=O)n(C)c(=O)n1CCCNc1ccccc1,-0.01%
18,CC(C)CC(=O)NC(=S)Nc1ccc(F)cc1F,6.75%
19,COc1cccc(CNCc2ccc3c(c2)OCO3)c1,3.34%
20,Cc1ccc(C(=O)Nc2nc(N)n(-c3ccccc3)n2)cc1,12.6%
21,O=C(CCCCCN1C(=O)C2C3C=CC(C3)C2C1=O)Nc1ccccc1 (configuration not stated),-2.11%
22,COc1ccc(C(=O)OCCN2CCN(C3CN(Cc4cn(Cc5ccccc5F)nn4)S(=O)(=O)C3)CC2)cc1OC (configuration not stated),-1.33%

row,SMILES,inhibition
1,CCOc1ccc(-c2n[nH]c(=S)n2/N=C/c2cc3c(cc2[N+](=O)[O-])OCO3)cc1,1.67%
2,Cc1cccc(-n2cnc(C(=O)NNC(=S)Nc3ccccc3)c2)n1,38.5% (active)
3,C/C(=N\NS(=O)(=O)c1cccc([N+](=O)[O-])c1)c1cc2ccccc2o1,3.51%
4,CC1CCN(C(=S)NC2CC3CCC2C3)CC1 (configuration not stated),14.4%
5,C=C(C)C1CC23C(=O)C4(C(=O)c5ccccc5)C[C@@]5(C)CCC(CC2C1(C)C)(C4=O)C35OC (some centres not stated),4.03%
6,COc1cc(NC(=O)C2CCCN(S(=O)(=O)c3ccc(C(C)(C)C)cc3)C2)cc(OC)c1 (configuration not stated),2.94%
7,COC(=O)C[C@H]1CC[C@H]2[C@H](COc3ccc(NC(=O)C4CC4)cc3C(=O)N2C)O1,-1.19%
8,Cc1ccc(S(=O)(=O)N2CCOCC2)cc1C(=O)NC(=S)N(Cc1ccccc1)C(C)C,23.9% (active)
9,O=C(CSc1nc2ccccc2s1)N=Nc1c(O)[nH]c2ccccc12,-40.6%
10,COc1ccc(C#CCNCc2ccc(OC)cc2OC)cc1,12.6%
11,Cc1ccc(CC2(C)C(=O)Nc3ccc(OC(F)(F)F)cc32)cc1 (configuration not stated),-5.51%
12,CC(C)(C)c1cc2cccnc2n1Cc1ccccc1,8.03%
13,CCN(CC(=O)NC1CCS(=O)(=O)C1)S(=O)(=O)c1ccccc1 (configuration not stated),22.4% (active)
14,CCCCOC(=O)CCCc1ccc([N+](=O)[O-])cc1[N+](=O)[O-],1.12%
15,CC(C)(C)NC(=O)C(c1cccnc1)N(C(=O)c1cnco1)c1ccc(C(C)(C)C)cc1 (configuration not stated),-5.08%
16,CCOCC(=O)NCc1ccc2c(c1)cc(C)n2C,12.3%
17,O=S(=O)(Nc1ccccn1)c1cccc(S(=O)(=O)c2ccc(Cl)cc2)c1,-7.39%
18,COC1=C[C@H](C(=O)NCCNC(C)=O)[C@H](C)[C@@H](c2ccccc2)CC1=O,-0.85%
19,O=C(Nc1cc(Cl)cc(Cl)c1)OCCN1CCCC12CCC(c1ccccc1)CC2 (configuration not stated),-8.41%
20,CN[C@H]1C[C@H]2c3cc(N4CCOCC4)ccc3CCN2C[C@H]1[C@H](C)O,7.01%
21,C=CCOc1ccc(/C=N/n2cncn2)cc1OC,2.27%
22,O=C(NCc1cccs1)C1CCCN(S(=O)(=O)c2ccc([N+](=O)[O-])cc2)C1 (configuration not stated),2.84%

row,SMILES,inhibition
1,CCCCNC(=O)c1ccc(-n2c(=S)[nH]c3ccccc3c2=O)cc1,4.64%
2,COC(=O)[C@H](C(C)C)N(CCCc1cn(Cc2ccccc2)nn1)S(=O)(=O)c1ccc(F)cc1Br,-15.2%
3,CC(C)CC(=O)NC(=S)NNC(=O)c1cccc([N+](=O)[O-])c1,24.2% (active)
4,NC[C@H](Cc1ccccc1)NCCc1cc(C(F)(F)F)cc(C(F)(F)F)c1,21.8% (active)
5,Cc1cc(=O)[nH]c(SCC(=O)Nc2ccc(F)cc2F)n1,-0.22%
6,CCCCC(=O)N[C@@H]1CC[C@@]23CCCN2C(=O)CCC[C@H]3[C@H]1C,7.19%
7,COc1cc(OC)cc(C2=Cc3ccccc3C(CC(=O)c3ccco3)N2c2ccc(-c3cnc(OC)nc3)cc2)c1 (configuration not stated),20.3% (active)
8,Cc1ccccc1CN1CCCCC(NC(=O)c2cccc(C#N)c2)C1=O (configuration not stated),14%
9,Cc1c(C(=O)N/N=C/c2ccccc2)[nH]c2c([N+](=O)[O-])cccc12,21.8% (active)
10,Cc1cccc(C(=O)Nc2c(-c3ccc(F)cc3)nc3ncccn23)c1,-0.59%
11,CC1CCN(C(=S)NC(=O)c2ccccc2Br)CC1,16.3%
12,CC(=O)C1(C(=O)Nc2nccs2)CC(c2ccccc2C(F)(F)F)=NO1 (configuration not stated),-9.84%
13,Cc1ccccc1NC(=O)COC(=O)c1ccc(Sc2ncn[nH]2)c([N+](=O)[O-])c1,-13.9%
14,Cc1[nH]c(N)nc(=S)c1CCCNc1ccccc1,23.8% (active)
15,CCOC(=O)C(CC)Sc1ncnc2c1nnn2-c1ccc(F)cc1 (configuration not stated),-1.68%
16,CCN(Cc1ccccc1)C(=O)CN1C(=S)NC(C)(C)CC1C (configuration not stated),31.1% (active)
17,CCC(=O)OCCCN1C(=O)CCC12CCC(c1ccccc1)CC2 (configuration not stated),-0.68%
18,CC(c1ccc(N)cc1)c1cn(C)c2ccccc12 (configuration not stated),13.1%
19,CCc1cc(-c2n[nH]c(=S)n2CC(C)C)cs1,19.6% (active)
20,CCOC(=O)c1csc(NC(=O)Nc2cccc(OC)c2)n1,-1.84%
21,O=C(NC1CCCCN(Cc2cccc(C(F)(F)F)c2)C1=O)c1ccccc1I (configuration not stated),-1.99%
